According to PubChem BioAssay (Tox21):
A number with no mark means an inactive call. Results filed as inconclusive are left out. A call without a number means that no potency is given here. Activity calls are given as the source filed them. Calls come from the whole dose curve; as a rule, active = well fitted curve in the direction sought with a large enough effect in the repeat runs; inconclusive = weak or mixed curves; inactive = no such curve, though single readings can be large; an effect the other way counts as inactive or inconclusive.

Assays:
[1] = qHTS RealTime-Glo MT Cell Viability Assay in HepG2 cells - 40 hour (AID 1224870); note: nearly all actives have a fitted effect of over 50% in size
Summary of the method: (§1)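 HepG2 cells (600/well) mixed with RealTime-Glo MT reagent, settled 5 h at 37 C/5% CO2 before compound addition. Nonlytic NanoLuc luminescence from viable-cell prosubstrate reduction read repeatedly during 40 h treatment at 37 C.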

[2] = A CellTox Green Cytotoxicity Assay to monitor cytotoxicity in HEK293 cells - 40 hour (AID 1224871); note: nearly all actives have a fitted effect of over 45% in size
Summary of the method: (§2)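 Read-out: fluorescence of a cell-impermeant cyanine dye staining DNA of dead cells, proportional to cytotoxicity. HEK293, 600 cells/well with reagent, compound (23 nL DMSO) added after 5 h; reads at 0, 8, 16, 24, 32, 40 h.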

[3] = qHTS RealTime-Glo MT Cell Viability Assay in HEK293 cells - 16 hour (AID 1224872); note: nearly all actives have a fitted effect of over 50% in size; note: potency is the fitted concentration of half-maximal effect
Summary of the method: (§3)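 Viability tracked continuously by luminescence as live cells reduce a prosubstrate for NanoLuc; HEK293 cells preincubated 5 h, compound-treated at 37 C, and read at 0, 8, 16, 24, 32 and 40 h.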

[4] = qHTS RealTime-Glo MT Cell Viability Assay in HepG2 cells - 8 hour (AID 1224873); note: nearly all actives have a fitted effect of over 55% in size
Summary of the method: as §1

[5] = qHTS RealTime-Glo MT Cell Viability Assay in HEK293 cells - 40 hour (AID 1224874); settings: RealTime-Glo luminescence; max response: hits give low values; note: nearly all actives have a fitted effect of over 50% in size; note: potency is the fitted concentration of half-maximal effect
Summary of the method: (§4)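 Luminescence readout at each listed time point; HEK293, 600 cells/well, RealTime-Glo MT reagent added with cells; compounds pinned (23 nL in DMSO) after 5 h at 37 C; continuous culture at 37 C.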

[6] = A CellTox Green Cytotoxicity Assay to monitor cytotoxicity in HEK293 cells - 24 hour (AID 1224875); note: series mostly up to about 77 µM; nearly all actives have a fitted effect of over 45% in size
Summary of the method: as §2

[7] = A CellTox Green Cytotoxicity Assay to monitor cytotoxicity in HepG2 cells - 16 hour (AID 1224876); note: nearly all actives have a fitted effect of over 45% in size
Summary of the method: (§5)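 HepG2, 600 cells/well premixed w/ CellTox Green; 5 h settle, 37 C/5% CO2; pintool cpd add (DMSO); 37 C, 40 h; fluorescence read at 0, 8, 16, 24, 32, 40 h.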

[8] = qHTS RealTime-Glo MT Cell Viability Assay in HepG2 cells - 32 hour (AID 1224877); note: nearly all actives have a fitted effect of over 55% in size
Summary of the method: (§6)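 Viability was tracked continuously by NanoLuc luminescence from prosubstrate reduced by living HepG2 cells, at successive time points over 40 h of compound exposure. Cells with reagent were preincubated 5 h at 37 °C before compound addition.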

[9] = qHTS RealTime-Glo MT Cell Viability Assay in HEK293 cells - 0 hour (AID 1224880); note: top concentration of the series differs between compounds; nearly all actives have a fitted effect of over 45% in size
Summary of the method: as §4

[10] = A CellTox Green Cytotoxicity Assay to monitor cytotoxicity in HepG2 cells - 0 hour (AID 1224882); note: nearly all actives have a fitted effect of over 35% in size
Summary of the method: as §5

[11] = A CellTox Green Cytotoxicity Assay to monitor cytotoxicity in HEK293 cells - 8 hour (AID 1224884); note: nearly all actives have a fitted effect of over 35% in size
Summary of the method: as §2

[12] = qHTS RealTime-Glo MT Cell Viability Assay in HepG2 cells - 16 hour (AID 1224885); note: nearly all actives have a fitted effect of over 50% in size
Summary of the method: as §6

[13] = qHTS RealTime-Glo MT Cell Viability Assay in HEK293 cells - 24 hour (AID 1224886); note: nearly all actives have a fitted effect of over 50% in size; note: potency is the fitted concentration of half-maximal effect
Summary of the method: as §3

[14] = qHTS RealTime-Glo MT Cell Viability Assay in HEK293 cells - 8 hour (AID 1224887); note: nearly all actives have a fitted effect of over 50% in size; note: potency is the fitted concentration of half-maximal effect
Summary of the method: as §4

[15] = A CellTox Green Cytotoxicity Assay to monitor cytotoxicity in HEK293 cells - 16 hour (AID 1224888); note: nearly all actives have a fitted effect of over 35% in size
Summary of the method: as §2

[16] = qHTS RealTime-Glo MT Cell Viability Assay in HepG2 cells - 0 hour (AID 1224889); note: nearly all actives have a fitted effect of over 50% in size
Summary of the method: as §6

[17] = A CellTox Green Cytotoxicity Assay to monitor cytotoxicity in HepG2 cells - 24 hour (AID 1224878); note: nearly all actives have a fitted effect of over 45% in size
Summary of the method: as §5

[18] = A CellTox Green Cytotoxicity Assay to monitor cytotoxicity in HepG2 cells - 40 hour (AID 1224879); note: nearly all actives have a fitted effect of over 40% in size
Summary of the method: as §5

[19] = A CellTox Green Cytotoxicity Assay to monitor cytotoxicity in HEK293 cells - 32 hour (AID 1224881); note: nearly all actives have a fitted effect of over 40% in size
Summary of the method: as §2

[20] = A CellTox Green Cytotoxicity Assay to monitor cytotoxicity in HepG2 cells - 32 hour (AID 1224883); note: nearly all actives have a fitted effect of over 50% in size
Summary of the method: as §5

CC(C)(Cc1c[nH]c2ccccc12)NCC(O)COc1ccccc1C#N (stereo not drawn)
Potency [1]: inactive | Potency [2]: inactive | Potency [3]: 16.9 µM (active) | outcome [4]: inactive | Potency [5]: 19 µM (active) | Potency [6]: inactive | Potency [7]: inactive | Potency [8]: inactive | Potency [9]: inactive | Potency [10]: inactive | Potency [11]: inactive | outcome [12]: inactive | Potency [13]: 9.52 µM (active) | Potency [14]: 7.56 µM (active) | Potency [15]: inactive | Potency [16]: inactive

C=C[Si](OCC)(OCC)OCC
Potency [1]: inactive | Potency [2]: inactive | Potency [3]: inactive | outcome [4]: inactive | max response [5]: 11.4% | Potency [6]: inactive | Potency [8]: inactive | Potency [17]: inactive | Potency [18]: inactive | Potency [9]: inactive | Potency [19]: inactive | Potency [10]: inactive | Potency [20]: inactive | Potency [11]: inactive | outcome [12]: inactive | Potency [13]: inactive | Potency [14]: inactive | Potency [15]: inactive | Potency [16]: inactive

CS(C)=O
Potency [1]: inactive | Potency [2]: inactive | Potency [3]: inactive | outcome [4]: inactive | Potency [6]: inactive | Potency [7]: inactive | Potency [8]: inactive | Potency [17]: inactive | Potency [18]: inactive | Potency [9]: inactive | Potency [19]: inactive | Potency [10]: inactive | Potency [20]: inactive | Potency [11]: inactive | Potency [14]: inactive | Potency [15]: inactive | Potency [16]: inactive

Nc1ccccc1Nc1ccccc1
Potency [1]: inactive | Potency [2]: inactive | Potency [3]: inactive | outcome [4]: inactive | Potency [6]: inactive | Potency [7]: inactive | Potency [8]: inactive | Potency [17]: inactive | Potency [18]: inactive | Potency [9]: inactive | Potency [19]: inactive | Potency [10]: inactive | Potency [20]: inactive | Potency [11]: inactive | outcome [12]: inactive | Potency [13]: inactive | Potency [15]: inactive | Potency [16]: inactive

C[C@H]1C[C@H]2[C@@H]3CCC4=CC(=O)C=C[C@]4(C)[C@@]3(F)[C@@H](O)C[C@]2(C)[C@@]1(O)C(=O)COP(=O)(O)O
Potency [1]: inactive | Potency [2]: inactive | Potency [3]: inactive | max response [5]: -11.1% | Potency [6]: inactive | Potency [7]: inactive | Potency [8]: inactive | Potency [17]: inactive | Potency [18]: inactive | Potency [9]: inactive | Potency [19]: inactive | Potency [10]: inactive | Potency [20]: inactive | Potency [11]: inactive | outcome [12]: inactive | Potency [13]: inactive | Potency [14]: inactive | Potency [15]: inactive

CCCCCCCCCCCCCCCCC(=O)O
Potency [1]: inactive | Potency [2]: inactive | Potency [3]: inactive | outcome [4]: inactive | max response [5]: 3.49% | Potency [6]: inactive | Potency [8]: inactive | Potency [17]: inactive | Potency [18]: inactive | Potency [9]: inactive | Potency [10]: inactive | Potency [20]: inactive | Potency [11]: inactive | outcome [12]: inactive | Potency [13]: inactive | Potency [14]: inactive | Potency [15]: inactive | Potency [16]: inactive

CCc1ccc2c(c1)C(=O)c1ccccc1C2=O
Potency [1]: inactive | Potency [2]: inactive | Potency [3]: inactive | outcome [4]: inactive | max response [5]: 11.6% | Potency [6]: inactive | Potency [8]: inactive | Potency [17]: inactive | Potency [9]: inactive | Potency [19]: inactive | Potency [10]: inactive | Potency [20]: inactive | Potency [11]: inactive | outcome [12]: inactive | Potency [13]: inactive | Potency [14]: inactive | Potency [15]: inactive | Potency [16]: inactive

O=C(c1ccc(Cl)cc1)c1ccc(Cl)cc1
Potency [1]: inactive | Potency [2]: inactive | Potency [3]: inactive | outcome [4]: inactive | max response [5]: -15% | Potency [6]: inactive | Potency [7]: inactive | Potency [8]: inactive | Potency [9]: inactive | Potency [19]: inactive | Potency [10]: inactive | Potency [11]: inactive | Potency [13]: inactive | Potency [14]: inactive | Potency [15]: inactive | Potency [16]: inactive

Clc1nc2ccccc2nc1Cl
Potency [1]: inactive | Potency [2]: inactive | Potency [3]: inactive | outcome [4]: inactive | Potency [6]: inactive | Potency [7]: inactive | Potency [8]: inactive | Potency [18]: inactive | Potency [9]: inactive | Potency [19]: inactive | Potency [10]: inactive | Potency [20]: inactive | Potency [11]: inactive | Potency [14]: inactive | Potency [15]: inactive | Potency [16]: inactive

C/C=C1\[C@H]2C=C(C)C[C@]1(N)c1ccc(=O)[nH]c1C2
Potency [1]: inactive | Potency [2]: inactive | Potency [3]: inactive | outcome [4]: inactive | max response [5]: -2.81% | Potency [6]: inactive | Potency [8]: inactive | Potency [17]: inactive | Potency [18]: inactive | Potency [9]: inactive | Potency [19]: inactive | Potency [10]: inactive | Potency [20]: inactive | Potency [11]: inactive | outcome [12]: inactive | Potency [13]: inactive | Potency [14]: inactive | Potency [15]: inactive | Potency [16]: inactive

CCCCCCCCOCCCN
Potency [1]: inactive | Potency [2]: inactive | Potency [3]: inactive | outcome [4]: inactive | max response [5]: 2.92% | Potency [6]: inactive | Potency [8]: inactive | Potency [17]: inactive | Potency [18]: inactive | Potency [19]: inactive | Potency [10]: inactive | Potency [20]: inactive | Potency [11]: inactive | outcome [12]: inactive | Potency [13]: inactive | Potency [14]: inactive | Potency [15]: inactive

CCOC(=O)CC(O)(CC(=O)OCC)C(=O)OCC
Potency [1]: inactive | Potency [2]: inactive | Potency [3]: inactive | outcome [4]: inactive | Potency [6]: inactive | Potency [8]: inactive | Potency [17]: inactive | Potency [18]: inactive | Potency [9]: inactive | Potency [19]: inactive | Potency [10]: inactive | Potency [20]: inactive | Potency [11]: inactive | outcome [12]: inactive | Potency [14]: inactive | Potency [15]: inactive | Potency [16]: inactive

CC1(COc2ccc(CC3SC(=O)NC3=O)cc2)CCCCC1 (stereo not drawn)
Potency [1]: inactive | Potency [2]: inactive | Potency [3]: inactive | outcome [4]: inactive | max response [5]: 1.6% | Potency [7]: inactive | Potency [8]: inactive | Potency [17]: inactive | Potency [9]: inactive | Potency [10]: inactive | Potency [20]: inactive | Potency [11]: inactive | outcome [12]: inactive | Potency [13]: inactive | Potency [14]: inactive | Potency [15]: inactive | Potency [16]: inactive

CC(C)Oc1ccccc1O
Potency [1]: inactive | Potency [2]: inactive | Potency [3]: inactive | outcome [4]: inactive | max response [5]: 2.84% | Potency [6]: inactive | Potency [8]: inactive | Potency [17]: inactive | Potency [18]: inactive | Potency [9]: inactive | Potency [19]: inactive | Potency [10]: inactive | Potency [20]: inactive | Potency [11]: inactive | outcome [12]: inactive | Potency [13]: inactive | Potency [14]: inactive | Potency [15]: inactive | Potency [16]: inactive

O=Cc1ccc([N+](=O)[O-])cc1
Potency [1]: inactive | Potency [2]: inactive | Potency [3]: inactive | outcome [4]: inactive | max response [5]: 7.58% | Potency [6]: inactive | Potency [8]: inactive | Potency [17]: inactive | Potency [18]: inactive | Potency [9]: inactive | Potency [19]: inactive | Potency [10]: inactive | Potency [20]: inactive | outcome [12]: inactive | Potency [13]: inactive | Potency [14]: inactive | Potency [15]: inactive | Potency [16]: inactive
